The compounds below were run on P. falciparum NF54-pfs16-GFP late (IV-V) stage gametocytes (assay: relative % inhibition of viable gametocyte number; higher = more gametocytocidal). Conditions: 0.5 µM; stage: late (IV-V) gametocyte; incubation 72 h.
Outline: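 Early-stage (I/IIa, day 2) or late-stage (day 8) NF54 pfs16-GFP gametocytes were isolated by magnet and plated in 384-well poly-D-lysine imaging plates at 10% parasitaemia and 0.1% haematocrit, with compound in duplicate at 5 or 0.5 µM. After 72 h at 37°C under 5% CO2 and 5% O2, MitoTracker Red was added overnight. Confocal imaging scored elongated GFP objects whose MitoTracker signal passed a cut-off as viable gametocytes. Relative inhibition was normalised against vehicle and positive-control wells on the same plate.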

Going from O=C(Nc1ccc(N2CCCCC2)c(Cl)c1)c1ccc(Br)o1 to Cn1c(=O)c2cc(C(=O)NCCCN3CCCCCC3)sc2c2ccccc21, the relative % inhibition falls from 6.1% to -1.01%.

First: COC(=O)c1ccc(C2C3=C(O)CC(c4ccc(F)cc4)CC3=Nc3ccccc3N2C(=O)c2ccccc2)cc1 (stereo unspecified)
Second: CCCCCC(=O)N1c2ccccc2N=C2CC(c3ccc(OC)c(OC)c3)CC(O)=C2C1c1ccc(C(F)(F)F)cc1 (stereo unspecified)
The relative % inhibition of the first is higher: 88.6% for the first, 32.8% for the second.

First: Clc1cc(Br)ccc1-c1ccc(CNCC2CCNCC2)o1
Second: Cc1ccc(CSCc2ccc(C(=O)NC3CC3)o2)cc1
The relative % inhibition of the first is higher: 36.1% for the first, 19.6% for the second.

Compared with COc1cc2cc(C(=O)Nc3ccccc3)c(N)nc2cc1OC, COc1cccc(Nc2nc(N)c3ccccc3n2)c1 is higher in relative % inhibition: 3.1% for the first, 7.14% for the second.

Going from COCCn1c(C)nc2ccccc2c1=O to CCn1c(SCC(=O)Nc2cc(C(F)(F)F)ccc2Cl)nc2ccccc2c1=O, the relative % inhibition falls from 43.2% to 5.8%.

First: COc1ccc(C(=O)NC(c2ccccc2Cl)c2cc(Cl)c3cccnc3c2O)cc1 (stereo unspecified)
Second: COc1ccc(CNC(=O)c2cc3c(=O)n4ccccc4nc3n(CCc3ccccc3)c2=N)cc1
The relative % inhibition of the first is higher: 18.6% for the first, -16.6% for the second.

Compared with CCOc1cccc2sc(N(Cc3cccnc3)C(=O)C3CCCCC3)nc12, CCOc1ccc(-c2nonc2NC(=O)c2cccc(C)c2)cc1OCC is higher in relative % inhibition: -9.86% for the first, 27.6% for the second.

First: Cc1ccc2c(C)nc(Nc3nc(C)cc(-c4ccccc4)n3)nc2c1
Second: COc1cc(-c2nc(-c3ccccc3)c(-c3ccccc3)[nH]2)cc(OC)c1O
The relative % inhibition of the first is higher: 111% for the first, -17% for the second.

Going from Cc1cc(NC(=O)c2ccc(-c3ccccc3)cc2)no1 to COc1ccc(-c2nonc2NC(=O)c2cccc(C)c2)cc1OC, the relative % inhibition falls from 13.3% to -13.4%.

Going from COc1ccc(CNC2CCN(c3ccc(NC(=O)c4cccc(Cl)c4)cc3)CC2)cc1OC to CCOC(=O)c1cnc2ccc(OC)cc2c1Nc1ccc(N2CCN(C)CC2)cc1, the relative % inhibition rises from -4.13% to 11.9%.

Going from FC(F)(F)c1ccc(Nc2nnnc3ccccc23)cc1 to CCOc1ccc(Nc2c3ccccc3nc3ccccc23)cc1, the relative % inhibition falls from 25% to 8.64%.

First: Cc1ccc(N2C(=O)C3C(C2=O)C2(c4ccccc4)C(=O)C3(c3ccccc3)C(c3ccccc3)=C2c2ccccc2)cc1 (stereo unspecified)
Second: Cc1ccc(N2C3c4ccccc4N(S(=O)(=O)c4ccc(C)cc4)C2c2ccccc2N3S(=O)(=O)c2ccc(C)cc2)cc1
The relative % inhibition of the first is lower: 45.4% for the first, 95% for the second.

Going from Clc1ccc2[nH]c3c(NCCCN4CCOCC4)ncnc3c2c1 to CCN(CC)CCNc1ncnc2c1[nH]c1ccc(Cl)cc12, the relative % inhibition falls from 12.4% to 2.71%.

Going from C=C(C)CCC(C)N1CCC(N2CCC(C(=O)NCCc3ccccc3)CC2)CC1 (stereo unspecified) to COc1ccccc1N1CCN(C(CNS(=O)(=O)c2ccc(Cl)cc2)c2cccnc2)CC1 (stereo unspecified), the relative % inhibition rises from -12.5% to -0.978%.

First: CCCCNc1nc(NC(C)(C)C)nc(NC(C)(C)C)n1
Second: CN(C)CCCNc1c2ccccc2nc2ccccc12
The relative % inhibition of the first is lower: 31.7% for the first, 57.9% for the second.

Compared with CC(=O)c1sc(NC(=O)Nc2ccc(C)cc2C)nc1C, Cc1cc(C)cc(Nc2cc(C)nc3nc(C(F)(F)F)nn23)c1 is lower in relative % inhibition: -2.19% for the first, -4.65% for the second.

First: COc1cc2c3cc1Oc1c(OC)c(OC)cc4c1C(Cc1ccc(O)c(c1)Oc1ccc(cc1)CC3N(C)CC2)N(C)CC4 (stereo unspecified)
Second: COc1ccc(C2NCCc3c2[nH]c2ccccc32)cc1CN1CCN(c2ccc(F)cc2)CC1 (stereo unspecified)
The relative % inhibition of the first is lower: -24.9% for the first, 8.16% for the second.

Going from CC(C)c1ccc(CNCC(O)c2ccccc2)cc1 (stereo unspecified) to O=C1C2=C(Nc3ccccc3SC2c2ccccc2)c2ccccc21 (stereo unspecified), the relative % inhibition rises from 17.3% to 61.6%.

Compared with COc1ccc(C(=O)Nc2nonc2-c2ccc(OC)c(OC)c2)cc1Cl, COc1cc(OC)c(N(C)C(=O)c2cc3c(s2)-c2ccccc2S(=O)(=O)C3)cc1Cl is higher in relative % inhibition: 13.1% for the first, 28.5% for the second.

Same assay, conditions: 5 µM; stage: late (IV-V) gametocyte; incubation 72 h

Compared with O=C(Nc1ccc(N2CCCCC2)c(Cl)c1)c1ccc(Br)o1, Cn1c(=O)c2cc(C(=O)NCCCN3CCCCCC3)sc2c2ccccc21 is lower in relative % inhibition: 22.2% for the first, -0.0726% for the second.

First: COC(=O)c1ccc(C2C3=C(O)CC(c4ccc(F)cc4)CC3=Nc3ccccc3N2C(=O)c2ccccc2)cc1 (stereo unspecified)
Second: CCCCCC(=O)N1c2ccccc2N=C2CC(c3ccc(OC)c(OC)c3)CC(O)=C2C1c1ccc(C(F)(F)F)cc1 (stereo unspecified)
The relative % inhibition of the first is higher: 98.4% for the first, 60.6% for the second.

First: Clc1cc(Br)ccc1-c1ccc(CNCC2CCNCC2)o1
Second: Cc1ccc(CSCc2ccc(C(=O)NC3CC3)o2)cc1
The relative % inhibition of the first is higher: 89.9% for the first, 43.1% for the second.

First: COc1cc2cc(C(=O)Nc3ccccc3)c(N)nc2cc1OC
Second: COc1cccc(Nc2nc(N)c3ccccc3n2)c1
The relative % inhibition of the first is lower: -13.4% for the first, 1.59% for the second.

Compared with COCCn1c(C)nc2ccccc2c1=O, CCn1c(SCC(=O)Nc2cc(C(F)(F)F)ccc2Cl)nc2ccccc2c1=O is lower in relative % inhibition: 16.8% for the first, -6.79% for the second.

Going from COc1ccc(C(=O)NC(c2ccccc2Cl)c2cc(Cl)c3cccnc3c2O)cc1 (stereo unspecified) to COc1ccc(CNC(=O)c2cc3c(=O)n4ccccc4nc3n(CCc3ccccc3)c2=N)cc1, the relative % inhibition falls from 38.6% to -9.45%.

First: CCOc1cccc2sc(N(Cc3cccnc3)C(=O)C3CCCCC3)nc12
Second: CCOc1ccc(-c2nonc2NC(=O)c2cccc(C)c2)cc1OCC
The relative % inhibition of the first is lower: 11.9% for the first, 18.4% for the second.

Compared with Cc1ccc2c(C)nc(Nc3nc(C)cc(-c4ccccc4)n3)nc2c1, COc1cc(-c2nc(-c3ccccc3)c(-c3ccccc3)[nH]2)cc(OC)c1O is lower in relative % inhibition: 113% for the first, 2.98% for the second.

First: Cc1cc(NC(=O)c2ccc(-c3ccccc3)cc2)no1
Second: COc1ccc(-c2nonc2NC(=O)c2cccc(C)c2)cc1OC
The relative % inhibition of the first is higher: 36.8% for the first, -9.12% for the second.

Going from COc1ccc(CNC2CCN(c3ccc(NC(=O)c4cccc(Cl)c4)cc3)CC2)cc1OC to CCOC(=O)c1cnc2ccc(OC)cc2c1Nc1ccc(N2CCN(C)CC2)cc1, the relative % inhibition rises from -22% to 19.4%.

Compared with FC(F)(F)c1ccc(Nc2nnnc3ccccc23)cc1, CCOc1ccc(Nc2c3ccccc3nc3ccccc23)cc1 is higher in relative % inhibition: 7.26% for the first, 20.9% for the second.

First: Cc1ccc(N2C(=O)C3C(C2=O)C2(c4ccccc4)C(=O)C3(c3ccccc3)C(c3ccccc3)=C2c2ccccc2)cc1 (stereo unspecified)
Second: Cc1ccc(N2C3c4ccccc4N(S(=O)(=O)c4ccc(C)cc4)C2c2ccccc2N3S(=O)(=O)c2ccc(C)cc2)cc1
The relative % inhibition of the first is lower: 58.1% for the first, 98.9% for the second.

First: Clc1ccc2[nH]c3c(NCCCN4CCOCC4)ncnc3c2c1
Second: CCN(CC)CCNc1ncnc2c1[nH]c1ccc(Cl)cc12
The relative % inhibition of the first is lower: 17.7% for the first, 24.8% for the second.

First: C=C(C)CCC(C)N1CCC(N2CCC(C(=O)NCCc3ccccc3)CC2)CC1 (stereo unspecified)
Second: COc1ccccc1N1CCN(C(CNS(=O)(=O)c2ccc(Cl)cc2)c2cccnc2)CC1 (stereo unspecified)
The relative % inhibition of the first is lower: -42.7% for the first, 32.7% for the second.

Going from CCCCNc1nc(NC(C)(C)C)nc(NC(C)(C)C)n1 to CN(C)CCCNc1c2ccccc2nc2ccccc12, the relative % inhibition rises from 43.5% to 101%.

First: CC(=O)c1sc(NC(=O)Nc2ccc(C)cc2C)nc1C
Second: Cc1cc(C)cc(Nc2cc(C)nc3nc(C(F)(F)F)nn23)c1
The relative % inhibition of the first is lower: -29.6% for the first, -1.16% for the second.

Compared with COc1cc2c3cc1Oc1c(OC)c(OC)cc4c1C(Cc1ccc(O)c(c1)Oc1ccc(cc1)CC3N(C)CC2)N(C)CC4 (stereo unspecified), COc1ccc(C2NCCc3c2[nH]c2ccccc32)cc1CN1CCN(c2ccc(F)cc2)CC1 (stereo unspecified) is higher in relative % inhibition: 23.7% for the first, 58% for the second.

Going from CC(C)c1ccc(CNCC(O)c2ccccc2)cc1 (stereo unspecified) to O=C1C2=C(Nc3ccccc3SC2c2ccccc2)c2ccccc21 (stereo unspecified), the relative % inhibition rises from 39.8% to 55.8%.

Going from COc1ccc(C(=O)Nc2nonc2-c2ccc(OC)c(OC)c2)cc1Cl to COc1cc(OC)c(N(C)C(=O)c2cc3c(s2)-c2ccccc2S(=O)(=O)C3)cc1Cl, the relative % inhibition falls from 59.1% to 44.6%.

Reference: the supplement of paper PMC3842684
